# Measurements taken from PubChem BioAssay (Tox21).
# Values joined by “and” are separate entries in the source; they are usually repeats but may differ in a detail not shown here. Equal values may be shown once. Unmarked numbers belong to inactive results. Records with an inconclusive call do not appear. A call without a number means that no potency is given here. Active and inactive are the calls of the source. Unless noted, calls follow the shape of the dose curve; as a rule, active = well fitted curve in the direction sought with a large enough effect in the repeat runs; inconclusive = weak or mixed curves; inactive = no such curve, though single readings can be large; an effect the other way counts as inactive or inconclusive.
# Legend:
# [1] = qHTS assay to identify small molecule agonists of H2AX (AID 1224845; active = well fitted activation curve with a large enough effect in the signal ratio in the repeat runs, not every such curve was filed as active; the % refers to the signal ratio; also: potency is read from the fitted curve at half-maximal effect)
# In short: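 Wild-type CHO-K1 cells plated overnight, then exposed 3 hr at 37C to compounds at 15 concentrations (0.76% DMSO). Lysed, then HTRF anti-pH2AX(S139)-cryptate/anti-H2AX-d2 detection after 24 hr at room temperature; emissions 665 and 620 nm.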
# [2] = qHTS assay to identify small molecule agonists of the estrogen related receptor (ERR) signaling pathway from Tox21 library (AID 1224849; calls by dose curve; also: nearly all actives have a fitted effect of over 15% in size); conditions: ERR reporter cell line, ONE-Glo luciferase, 18 h; at 92.4 µM (top of the series) unless noted
# In short: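 Six hours post-seeding at 37 C/5% CO2, ERR cells receive DMSO-solubilised compounds; after 18 h at 37 C, ONE-Glo reagent is applied and luminescence recorded.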
# [3] = A CellTox Green Cytotoxicity Assay to monitor cytotoxicity in HEK293 cells - 0 hour (AID 1224869); also: nearly all actives have a fitted effect of over 50% in size
# In short: (§1)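 Seeding of HEK293 cells together with cytotoxicity dye preceded a 5 h incubation at 37 C/5% CO2. Test compounds in DMSO were then added and fluorescence monitored across 40 h.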
# [4] = A CellTox Green Cytotoxicity Assay to monitor cytotoxicity in HEK293 cells - 40 hour (AID 1224871); also: nearly all actives have a fitted effect of over 45% in size; also: potency is read from the fitted curve at half-maximal effect
# In short: as §1
# [5] = qHTS assay to identify small molecule agonists of the hypoxia (HIF-1) signaling pathway (AID 1224846; active = well fitted activation curve with a large enough effect in the signal ratio in the repeat runs, not every such curve was filed as active; the % refers to the signal ratio)
# In short: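 Hypoxia-pathway activation was scored as increased beta-lactamase from an HRE-controlled reporter in ME-180 cells; plated at 2,000 cells per well with 0.5% dialyzed FBS, they were exposed 17 hrs to compounds and then given CCF4-AM.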
# [6] = qHTS assay to identify small molecule agonists of H2AX - cell viability counter screen (AID 1224847; calls by dose curve; also: nearly all actives have a fitted effect of over 30% in size; also: potency is read from the fitted curve at half-maximal effect)
# In short: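 We seed wild-type CHO-K1 cells overnight, treat them for 3 hr at 37C with compounds in 15-concentration series, and quantify remaining viability by CellTiter-Glo luminescence.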
# [7] = qHTS assay to identify small molecule antagonists of the estrogen related receptor (ERR) signaling pathway from Tox21 library (AID 1224848); also: nearly all actives have a fitted effect of over 50% in size; also: potency is read from the fitted curve at half-maximal effect
# In short: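 Cells: ERR line, 2,000/well; 6 h preincubation 37 C/5% CO2. Cpd in DMSO via pin tool; 18 h, 37 C. ONE-Glo, 30 min RT, luminescence.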
# [8] = qHTS RealTime-Glo MT Cell Viability Assay in HepG2 cells - 24 hour (AID 1224867); also: nearly all actives have a fitted effect of over 50% in size; also: potency is read from the fitted curve at half-maximal effect
# In short: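 HepG2 suspension premixed with RealTime-Glo reagents is plated at 600 cells per well and left 5 h at 37 C/5% CO2. Compounds in DMSO then go in, and bioluminescence reflecting viable cell number is recorded over 40 h.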
# [9] = qHTS RealTime-Glo MT Cell Viability Assay in HepG2 cells - 40 hour (AID 1224870); also: nearly all actives have a fitted effect of over 50% in size
# In short: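 HepG2 cells mixed with RealTime-Glo MT reagents (NanoLuc plus cell-permeant prosubstrate) were seeded at 600 cells/well, incubated 5 h at 37 C/5% CO2, then pinned with compounds in DMSO; nonlytic luminescence tracked viability during 40 h treatment.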
# [10] = qHTS RealTime-Glo MT Cell Viability Assay in HEK293 cells - 32 hour (AID 1224868); also: nearly all actives have a fitted effect of over 50% in size; also: potency is read from the fitted curve at half-maximal effect
# In short: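 Reads taken at 0, 8, 16, 24, 32 and 40 h from the same wells. HEK293 cells (600/well) carried RealTime-Glo reagents from seeding, with compound added after a 5 h settle at 37 C.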
SMILES,Potency [1],"activity change, positive = activation [2]",Potency [3],Potency [4],Potency [5],Potency [6],Potency [7],Potency [8],Potency [9],Potency [10]
O=C(Nc1ccccc1)c1ccccc1O,inactive,-30.7%,inactive,inactive,,,,,,
Nc1ccc(N)c2c1C(=O)c1ccccc1C2=O,,-37.5%,inactive,inactive,inactive,50.5 µM (active),43.3 µM (active),inactive,inactive,
O=C(Cl)c1cc(C(=O)Cl)cc(C(=O)Cl)c1,inactive,,inactive,,,inactive,,,,49 µM (active)
C=CC(=O)OCCOCCOCCOCCOC(=O)C=C,50.8 µM (active) and 50 µM (active),,inactive,49.2 µM (active) and 48.5 µM (active),,,,43.2 µM (active),,
COc1cc2nc(Cl)nc(N)c2cc1OC,inactive,,inactive,inactive,,inactive,,,inactive,
CCCCO,inactive,,inactive,inactive,,inactive,,,inactive,
CN(Cc1ccc(C(C)(C)C)cc1)Cc1cccc2ccccc12,inactive,,inactive,,,,,inactive,inactive,
CCCCCCCCCCCCN1CCCCCC1=O,inactive,-23.3%,inactive,inactive,,,,inactive,inactive,
CCNc1cc(O)ccc1C,,-8.23%,inactive,34.3 µM (active),inactive,inactive,inactive,inactive,inactive,inactive
C#CCN(C)CCCOc1ccc(Cl)cc1Cl,inactive,,inactive,inactive,,,,inactive,inactive,inactive
O[C@@H](COc1cccc2ncccc12)CN1CCN(C2c3ccccc3[C@@H]3[C@H](c4ccccc42)C3(F)F)CC1 (stereo partly drawn),inactive,,inactive,inactive,,inactive,,,inactive,
CC(C)Cc1ccc(C(C)C(=O)OCc2ccccn2)cc1 (stereo not drawn),,,inactive,inactive,inactive,inactive,,inactive,,
O=C(O)c1ccc(-n2nc(-c3ccccc3O)nc2-c2ccccc2O)cc1,,-48.9% [at 42.5 µM],inactive,inactive,,,21.1 µM (active),inactive,inactive,
COc1ccc(S(=O)(=O)N2C(=O)[C@@](c3ccccc3OC)(N3C[C@H](O)C[C@H]3C(=O)N(C)C)c3cc(Cl)ccc32)c(OC)c1,,,inactive,inactive,,,,,,49 µM (active)
CC(=O)c1ccc2c(c1)N(CCCN1CCC(CCO)CC1)c1ccccc1S2,,,inactive,23.9 µM (active),inactive,inactive,,,inactive,
CCN(CC)CCOC(=O)C(c1ccccc1)C1CCCCC1 (stereo not drawn),,,inactive,21.3 µM (active),inactive,49.2 µM (active),,,inactive,
Cn1c(=O)cc(Oc2ccc(F)cc2F)c2cnc(NCC(C)(C)O)nc21,,-55.2%,inactive,inactive,inactive,,30.6 µM (active),inactive,inactive,
CCOC(=O)C1=C[C@]2(CC)CCCN3CCc4c(n1c1ccccc41)[C@@H]32,,,inactive,inactive,inactive,inactive,,inactive,inactive,
COc1ccc(C(=O)c2ccc(OC)cc2O)c(O)c1,,-2.18% (active),inactive,,inactive,,inactive,,inactive,27.7 µM (active)
CCN(CC)c1ccc(C(=C2C=CC(=[N+](CC)CC)C=C2)c2cc(S(=O)(=O)O)ccc2S(=O)(=O)[O-])cc1,,-45.9% [at 42.5 µM],inactive,inactive,,22 µM (active),11.9 µM (active),inactive,inactive,
Cc1ccc(C(=O)Oc2ccc(C(O)CNC(C)(C)C)cc2OC(=O)c2ccc(C)cc2)cc1 (stereo not drawn),,,inactive,23.9 µM (active),,inactive,,21.3 µM (active),,
c1ccc(-c2ccccn2)nc1,,-20.5%,inactive,inactive,,inactive,,inactive,inactive,inactive
COS(=O)(=O)C(F)(F)F,,,inactive,inactive,,inactive,,inactive,inactive,
COc1ccc(C(=O)Nc2nc3ccccc3c(NCc3ccccc3)c2C#N)cc1,,-5.4%,inactive,inactive,inactive,inactive,inactive,,inactive,inactive
Cc1cccc(C)c1OCC(=O)N[C@@H](Cc1ccccc1)[C@@H](O)C[C@H](Cc1ccccc1)NC(=O)[C@H](C(C)C)N1CCCNC1=O,,-59.8% [at 42.5 µM],inactive,,,,23.7 µM (active),inactive,inactive,
C=CC(=O)OCCOc1ccccc1,,46.4% (active),inactive,inactive,,inactive,inactive,inactive,inactive,inactive
Cc1oc(-c2ccccc2)nc1CCOc1cccc2c1ccn2CCC(=O)O,,,inactive,inactive,inactive,inactive,,inactive,inactive,inactive
Cc1cc(N)c2cc(NC(=O)Nc3ccc4nc(C)cc(N)c4c3)ccc2n1,,,inactive,inactive,,,,inactive,inactive,inactive
CC(C)Nc1ccc(NC(C)C)c2c1C(=O)c1ccccc1C2=O,,,inactive,25.5 µM (active),inactive,26.3 µM (active),,,inactive,inactive
CN(C)CCCN1c2ccccc2Sc2ccccc21,,7.95% [at 42.5 µM],inactive,inactive,,inactive,inactive,inactive,inactive,inactive
